# Reference: ChEMBL document CHEMBL4513216, “Probing the Open Global Health Chemical Diversity Library for Multistage-Active Starting Points for Next-Generation Antimalarials” (ACS Infect Dis, 2020)
# In all, about 69,000 compounds went through this assay and about 8,600 (12%) showed an effect of 50% or more. The list comes from a sample in which strong results are over-represented; it also holds similar structures and randomly drawn compounds.
# System: Plasmodium berghei
# Test: Screen against P. berghei liver stage (PbLuc), transformed with Luciferase, at 10uM
# Format: functional, HepG2
# Details: tested at 10 uM
row,Structure (SMILES),INHIBITION [%]
1,c1cnn(CC2CCCN2Cc2nc(C3CC3)no2)c1 (centres undefined),11.4
2,Cn1c(C(N)=O)cc2c1CN(C(=O)C1CCCN(C3CCCC3)C1)CC2 (centres undefined),15.5
3,C[C@H]1C[C@@H]2CCN(Cc3ccco3)C[C@H]2O1,46.2
4,COc1ccccc1C1CNCCN1C(=O)c1ccc(F)cc1 (centres undefined),15.5
5,CC(C)N1CCCn2nc(C(=O)NCCc3ccccn3)cc2C1,57.2
6,CSCC[C@@H](CO)NC(=O)c1sc(-c2ccccc2Cl)nc1C,9.84
7,CNC(=O)Cn1ccc2ccc(NC(=O)C(C)CSC)cc21 (centres undefined),29.6
8,O=S(=O)(Cc1ccccc1)CC(O)Cn1cccn1 (centres undefined),34
9,CCSC(C)C(=O)N1CCC(c2nn(C)c(=O)n2-c2ccccc2)CC1 (centres undefined),63.7
10,O=C(c1noc2c1CCCC2)N1CCCC(c2nccs2)C1 (centres undefined),13.7
11,CCC1(CC)Cc2ccccc2-c2nc(NCCCO)[nH]c(=O)c21,62.3
12,CSCC(=O)NC1(c2cccc(Cl)c2)CC1,8.41
13,Cc1cccc(-n2nnnc2C(C)(C)Nc2ccccc2C)c1,39.1
14,CC(=O)Nc1ccc(Cl)c(C(=O)N(C)C(C)c2ccncn2)c1 (centres undefined),32.2
15,COc1cc([C@@H]2N[C@H](c3nccs3)Cc3ccsc32)cc(OC)c1OC,47.2
16,Cc1nnc(-c2cccc(N3CCC(NC(C)CC(C)C)CC3)c2)s1 (centres undefined),62.4
17,c1cc(CNCC2CNc3ccnn3C2)cc(Cn2cccn2)c1 (centres undefined),50.5
18,Cc1nccn1CCN(C)C(=O)c1cn(-c2ccccc2)nn1,-32.6
19,Cc1cc(C2CCCN(CCC(=O)N3CCc4ccccc43)C2)n[nH]1 (centres undefined),1.04
20,CC(C)N(C)Cc1cc(=O)n2c(n1)CN(S(=O)(=O)C1CC1)CCC2,25.6
21,Cc1nc(C)n(CC2CN(CCOc3cccc(F)c3)CCO2)n1 (centres undefined),-21.7
22,Cc1ccc(N2CCC3(CC2)COCCN(c2nccs2)C3)nn1,6.72
23,N#Cc1cccc(N2CC3(CCN(C(=O)c4ccnnc4)C3)CC2=O)c1 (centres undefined),-13.1
24,c1ccc(COC[C@H]2CC[C@H]3[C@H](CCN3Cc3ccco3)O2)nc1,51.3
25,COCCc1ncc(CN2CCC3(CCCN(CC4CC4)C3)C2)cn1 (centres undefined),46.6
26,CC(C)N(Cc1ccc(Cl)c(Cl)c1)C(=O)Cn1cncn1,9.55
27,CCN(CC)C(=O)C1CCC2(CCNCC2)CO1 (centres undefined),2.79

row,Structure (SMILES),INHIBITION [%]
1,Cc1ncnc2c1CCN(Cc1nccs1)CC2,8.85
2,CC1(C)CC(n2cc3nc(N)[nH]cc-3c2=O)CC(C)(C)N1,3.47
3,Cc1ccccc1N1CCN(C(=O)c2cnc(C3CC3)nc2)C(C)C1 (centres undefined),43
4,Cc1nn(C)c(Cl)c1CNCc1cccnc1N1CCCCC1,-13
5,O=C(C1CCC2(CCN(Cc3cccnc3)CC2)CO1)N1CCCC1 (centres undefined),62
6,COCCNC(=O)[C@H]1C[C@@H]2CCN(Cc3nccs3)C[C@H]2O1,56.7
7,CCO[C@H]1CC[C@H]2[C@H]1OCCN2C(=O)COc1ccccc1,34.9
8,NC(=O)C1CN(C(=O)Nc2ccccc2N2CCCCCC2)CCO1 (centres undefined),-22.7
9,COc1ccccc1CNc1c(O)c(=O)c1=O,21.7
10,O=C(Cc1cccc(F)c1)NC1CCCc2cn[nH]c21 (centres undefined),18.7
11,CCn1c(N)nc2cc(C(=O)NCCNc3ncccc3C)cnc21,-87.1
12,COCCN1CC[C@H]2CN(Cc3ccc(C)s3)C[C@@H]2C1=O,-75
13,CCn1cnnc1CNC(=O)N(C)Cc1ccc2c(c1)OCO2,59.4
14,CCC(NC(=O)C1CCN(S(C)(=O)=O)CC1)c1ccc(OC)c(OC)c1 (centres undefined),-6.53
15,O=C(c1ccccc1)N1C[C@H]2CC[C@@H](C1)N(C(=O)CN1CCOCC1)C2,0.897
16,Cc1cc(C)c2nc(C)c(C(=O)N3CCC(CCN(C)C)CC3)cc2c1,36.8
17,COc1ccc(COCC(O)CNC(=O)c2ccc(C#N)cc2)cc1 (centres undefined),46.2
18,N#Cc1cn[nH]c1NCc1cc(Cl)cc(Cl)c1O,62.2
19,Cc1ccc(-n2c(O)cc(C)c(C#N)c2=O)c(C)c1,-8.66
20,CCc1nn(C)c(Cl)c1CN1CCC(Cc2nncn2C)CC1,-7.25
21,Cc1ccc(CN2CCC3(CC2)CCN(Cc2ccoc2)CC3)cc1,-34.6
22,OCCOc1ccccc1CN1CCCC(O)(CO)C1 (centres undefined),66.5
23,CCn1cc2c(n1)C(COCC1CC1)CN(C(=O)c1ccco1)C2 (centres undefined),-78.9
24,CCCN1CCC2(Cc3ccccc3NC2=O)C1 (centres undefined),36.2
25,Cc1ccc(-c2snnc2C(=O)NCCCO)cc1,-19.7
26,CC(C)(C)c1cnc(CN2CCC(NC(=O)C3CCOCC3)CC2)o1,30.8
27,COc1ccc(C(C)NC(=O)Cn2ccc(=O)n(C)c2=O)cc1F (centres undefined),-29.8
